Tests used:
Assay in all cases: log2 ratio of Biotin-Ahx-Ub-VS probe labelling (fragment/DMSO); higher = less target engagement (more negative = stronger competition), active = hit call of the paper (q ≤ 0.05, log2 ratio ≤ -1)
Settings in all cases: compound concentration: 200 uM; treatment time: 3 h
USP34 = USP34 (UniProt Q70CQ2)
How it was run: (§1)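 Labelled DUBs from HEK293T lysate were NeutrAvidin-enriched, digested with LysC and trypsin, and run by diaPASEF LC-MS/MS. Before that, each 495 µg sample in Tris/CHAPS/IGEPAL buffer with protease inhibitors was treated in triplicate with fragment at 200 µM or vehicle for 3 h, then with Biotin-Ahx-Ub-VS at 0.5 µM final for 1 h. Values are average log2 ratios of fragment over vehicle by unpaired t-test, based on global-median-normalised Spectronaut label-free quantities from proteins with ≥2 unique peptides.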

USP36 = target: T1, USP36 (UniProt Q9P275)
T1 sequence (whole entry): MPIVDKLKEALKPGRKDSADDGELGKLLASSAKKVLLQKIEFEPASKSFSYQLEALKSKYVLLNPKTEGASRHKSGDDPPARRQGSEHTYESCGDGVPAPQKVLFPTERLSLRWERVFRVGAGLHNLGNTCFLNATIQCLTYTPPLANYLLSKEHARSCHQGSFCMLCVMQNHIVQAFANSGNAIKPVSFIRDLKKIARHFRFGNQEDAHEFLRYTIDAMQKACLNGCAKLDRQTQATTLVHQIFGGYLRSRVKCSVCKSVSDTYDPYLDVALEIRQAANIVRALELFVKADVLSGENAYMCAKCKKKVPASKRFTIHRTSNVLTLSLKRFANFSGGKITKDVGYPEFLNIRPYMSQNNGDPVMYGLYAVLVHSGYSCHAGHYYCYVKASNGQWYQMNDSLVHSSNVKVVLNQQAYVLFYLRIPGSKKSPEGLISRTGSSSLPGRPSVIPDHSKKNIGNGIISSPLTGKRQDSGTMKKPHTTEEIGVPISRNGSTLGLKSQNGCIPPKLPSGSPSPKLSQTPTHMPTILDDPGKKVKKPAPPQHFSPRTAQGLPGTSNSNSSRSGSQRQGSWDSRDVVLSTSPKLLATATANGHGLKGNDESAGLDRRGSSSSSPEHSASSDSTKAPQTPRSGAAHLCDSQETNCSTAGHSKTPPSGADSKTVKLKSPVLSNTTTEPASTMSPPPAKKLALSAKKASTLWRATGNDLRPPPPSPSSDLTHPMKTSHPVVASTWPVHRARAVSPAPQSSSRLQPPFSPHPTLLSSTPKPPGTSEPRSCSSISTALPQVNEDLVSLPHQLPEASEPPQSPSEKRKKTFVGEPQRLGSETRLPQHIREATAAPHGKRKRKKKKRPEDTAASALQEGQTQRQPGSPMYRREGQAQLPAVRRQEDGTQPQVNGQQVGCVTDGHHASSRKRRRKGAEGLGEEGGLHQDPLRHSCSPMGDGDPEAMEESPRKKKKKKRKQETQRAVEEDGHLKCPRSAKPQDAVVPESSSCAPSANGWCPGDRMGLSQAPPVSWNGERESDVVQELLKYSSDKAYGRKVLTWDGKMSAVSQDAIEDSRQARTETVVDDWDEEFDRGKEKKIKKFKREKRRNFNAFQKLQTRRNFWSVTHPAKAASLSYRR
How it was run: as §1

USP38 = target: T2, USP38 (UniProt Q8NB14)
T2 sequence (whole entry): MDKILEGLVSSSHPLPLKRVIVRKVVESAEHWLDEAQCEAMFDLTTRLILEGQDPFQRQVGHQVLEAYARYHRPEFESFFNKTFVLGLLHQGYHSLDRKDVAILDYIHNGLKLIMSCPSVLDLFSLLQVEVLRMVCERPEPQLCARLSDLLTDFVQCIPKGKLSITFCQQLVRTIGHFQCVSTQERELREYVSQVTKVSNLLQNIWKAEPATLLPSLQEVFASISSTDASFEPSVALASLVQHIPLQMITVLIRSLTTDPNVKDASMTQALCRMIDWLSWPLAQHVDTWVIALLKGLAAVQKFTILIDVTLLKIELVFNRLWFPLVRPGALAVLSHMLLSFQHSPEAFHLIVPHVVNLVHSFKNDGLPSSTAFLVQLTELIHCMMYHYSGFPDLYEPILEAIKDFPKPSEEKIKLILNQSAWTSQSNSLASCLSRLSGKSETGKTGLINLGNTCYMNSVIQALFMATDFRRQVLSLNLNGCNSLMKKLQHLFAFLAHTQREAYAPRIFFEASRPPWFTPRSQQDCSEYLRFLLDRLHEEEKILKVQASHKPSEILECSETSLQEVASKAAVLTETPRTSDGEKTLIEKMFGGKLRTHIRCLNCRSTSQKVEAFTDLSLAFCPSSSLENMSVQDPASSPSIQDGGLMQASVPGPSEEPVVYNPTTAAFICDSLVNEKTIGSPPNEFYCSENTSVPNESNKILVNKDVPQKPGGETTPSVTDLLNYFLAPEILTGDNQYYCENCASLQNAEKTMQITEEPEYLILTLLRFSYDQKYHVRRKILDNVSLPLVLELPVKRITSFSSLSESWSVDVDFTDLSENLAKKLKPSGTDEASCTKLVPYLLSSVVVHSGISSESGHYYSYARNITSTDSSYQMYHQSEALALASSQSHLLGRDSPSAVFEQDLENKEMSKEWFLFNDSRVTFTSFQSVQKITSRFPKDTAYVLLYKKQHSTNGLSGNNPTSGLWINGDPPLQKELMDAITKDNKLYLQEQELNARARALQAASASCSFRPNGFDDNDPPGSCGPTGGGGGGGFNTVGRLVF
How it was run: as §1

USP39 = target: T3, USP39 (UniProt Q53GS9)
T3 sequence (whole entry): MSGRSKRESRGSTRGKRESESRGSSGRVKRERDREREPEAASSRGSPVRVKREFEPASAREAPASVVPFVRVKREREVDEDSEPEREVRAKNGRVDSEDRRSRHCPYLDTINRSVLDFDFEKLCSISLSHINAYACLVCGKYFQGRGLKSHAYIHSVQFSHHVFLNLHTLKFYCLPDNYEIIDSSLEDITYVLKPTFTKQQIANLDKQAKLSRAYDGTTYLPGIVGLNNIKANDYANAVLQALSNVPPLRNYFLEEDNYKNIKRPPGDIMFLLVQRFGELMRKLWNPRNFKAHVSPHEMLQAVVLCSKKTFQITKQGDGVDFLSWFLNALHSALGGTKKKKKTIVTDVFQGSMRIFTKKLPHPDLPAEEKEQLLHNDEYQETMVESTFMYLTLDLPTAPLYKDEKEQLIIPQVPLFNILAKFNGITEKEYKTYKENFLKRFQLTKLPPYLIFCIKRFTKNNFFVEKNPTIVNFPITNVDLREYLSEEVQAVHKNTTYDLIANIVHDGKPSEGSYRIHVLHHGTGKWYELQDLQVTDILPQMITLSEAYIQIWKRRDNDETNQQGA
How it was run: as §1

USP4 = target: T4, USP4 (UniProt Q13107)
T4 sequence (whole entry): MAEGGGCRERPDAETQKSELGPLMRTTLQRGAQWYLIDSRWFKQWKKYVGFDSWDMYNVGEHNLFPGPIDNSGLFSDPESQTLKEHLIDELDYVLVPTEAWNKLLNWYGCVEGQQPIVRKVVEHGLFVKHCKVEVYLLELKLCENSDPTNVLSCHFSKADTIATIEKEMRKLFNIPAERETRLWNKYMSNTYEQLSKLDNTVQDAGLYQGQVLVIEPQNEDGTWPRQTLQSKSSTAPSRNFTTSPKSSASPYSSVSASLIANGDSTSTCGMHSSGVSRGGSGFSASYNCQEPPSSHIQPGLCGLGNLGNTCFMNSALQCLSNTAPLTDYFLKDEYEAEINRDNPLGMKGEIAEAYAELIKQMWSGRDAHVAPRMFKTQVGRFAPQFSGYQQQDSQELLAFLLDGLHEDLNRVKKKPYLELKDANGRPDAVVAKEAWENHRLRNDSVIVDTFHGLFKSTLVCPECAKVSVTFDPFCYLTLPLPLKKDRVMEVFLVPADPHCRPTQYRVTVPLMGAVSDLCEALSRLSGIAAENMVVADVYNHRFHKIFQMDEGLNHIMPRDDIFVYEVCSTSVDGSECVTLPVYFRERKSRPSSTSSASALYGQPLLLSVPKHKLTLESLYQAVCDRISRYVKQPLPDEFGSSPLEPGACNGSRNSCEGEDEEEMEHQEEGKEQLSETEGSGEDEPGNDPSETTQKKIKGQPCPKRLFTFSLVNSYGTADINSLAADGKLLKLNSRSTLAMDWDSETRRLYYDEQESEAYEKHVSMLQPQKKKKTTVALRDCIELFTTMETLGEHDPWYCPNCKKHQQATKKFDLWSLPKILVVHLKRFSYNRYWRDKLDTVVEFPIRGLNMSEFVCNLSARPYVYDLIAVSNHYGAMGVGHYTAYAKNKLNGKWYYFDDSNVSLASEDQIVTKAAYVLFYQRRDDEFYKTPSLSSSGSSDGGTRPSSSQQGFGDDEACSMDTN
How it was run: as §1

Measured: log2 ratio of Biotin-Ahx-Ub-VS probe labelling

Chain of USP34 (Q70CQ2 whole entry, the tested form may be a part): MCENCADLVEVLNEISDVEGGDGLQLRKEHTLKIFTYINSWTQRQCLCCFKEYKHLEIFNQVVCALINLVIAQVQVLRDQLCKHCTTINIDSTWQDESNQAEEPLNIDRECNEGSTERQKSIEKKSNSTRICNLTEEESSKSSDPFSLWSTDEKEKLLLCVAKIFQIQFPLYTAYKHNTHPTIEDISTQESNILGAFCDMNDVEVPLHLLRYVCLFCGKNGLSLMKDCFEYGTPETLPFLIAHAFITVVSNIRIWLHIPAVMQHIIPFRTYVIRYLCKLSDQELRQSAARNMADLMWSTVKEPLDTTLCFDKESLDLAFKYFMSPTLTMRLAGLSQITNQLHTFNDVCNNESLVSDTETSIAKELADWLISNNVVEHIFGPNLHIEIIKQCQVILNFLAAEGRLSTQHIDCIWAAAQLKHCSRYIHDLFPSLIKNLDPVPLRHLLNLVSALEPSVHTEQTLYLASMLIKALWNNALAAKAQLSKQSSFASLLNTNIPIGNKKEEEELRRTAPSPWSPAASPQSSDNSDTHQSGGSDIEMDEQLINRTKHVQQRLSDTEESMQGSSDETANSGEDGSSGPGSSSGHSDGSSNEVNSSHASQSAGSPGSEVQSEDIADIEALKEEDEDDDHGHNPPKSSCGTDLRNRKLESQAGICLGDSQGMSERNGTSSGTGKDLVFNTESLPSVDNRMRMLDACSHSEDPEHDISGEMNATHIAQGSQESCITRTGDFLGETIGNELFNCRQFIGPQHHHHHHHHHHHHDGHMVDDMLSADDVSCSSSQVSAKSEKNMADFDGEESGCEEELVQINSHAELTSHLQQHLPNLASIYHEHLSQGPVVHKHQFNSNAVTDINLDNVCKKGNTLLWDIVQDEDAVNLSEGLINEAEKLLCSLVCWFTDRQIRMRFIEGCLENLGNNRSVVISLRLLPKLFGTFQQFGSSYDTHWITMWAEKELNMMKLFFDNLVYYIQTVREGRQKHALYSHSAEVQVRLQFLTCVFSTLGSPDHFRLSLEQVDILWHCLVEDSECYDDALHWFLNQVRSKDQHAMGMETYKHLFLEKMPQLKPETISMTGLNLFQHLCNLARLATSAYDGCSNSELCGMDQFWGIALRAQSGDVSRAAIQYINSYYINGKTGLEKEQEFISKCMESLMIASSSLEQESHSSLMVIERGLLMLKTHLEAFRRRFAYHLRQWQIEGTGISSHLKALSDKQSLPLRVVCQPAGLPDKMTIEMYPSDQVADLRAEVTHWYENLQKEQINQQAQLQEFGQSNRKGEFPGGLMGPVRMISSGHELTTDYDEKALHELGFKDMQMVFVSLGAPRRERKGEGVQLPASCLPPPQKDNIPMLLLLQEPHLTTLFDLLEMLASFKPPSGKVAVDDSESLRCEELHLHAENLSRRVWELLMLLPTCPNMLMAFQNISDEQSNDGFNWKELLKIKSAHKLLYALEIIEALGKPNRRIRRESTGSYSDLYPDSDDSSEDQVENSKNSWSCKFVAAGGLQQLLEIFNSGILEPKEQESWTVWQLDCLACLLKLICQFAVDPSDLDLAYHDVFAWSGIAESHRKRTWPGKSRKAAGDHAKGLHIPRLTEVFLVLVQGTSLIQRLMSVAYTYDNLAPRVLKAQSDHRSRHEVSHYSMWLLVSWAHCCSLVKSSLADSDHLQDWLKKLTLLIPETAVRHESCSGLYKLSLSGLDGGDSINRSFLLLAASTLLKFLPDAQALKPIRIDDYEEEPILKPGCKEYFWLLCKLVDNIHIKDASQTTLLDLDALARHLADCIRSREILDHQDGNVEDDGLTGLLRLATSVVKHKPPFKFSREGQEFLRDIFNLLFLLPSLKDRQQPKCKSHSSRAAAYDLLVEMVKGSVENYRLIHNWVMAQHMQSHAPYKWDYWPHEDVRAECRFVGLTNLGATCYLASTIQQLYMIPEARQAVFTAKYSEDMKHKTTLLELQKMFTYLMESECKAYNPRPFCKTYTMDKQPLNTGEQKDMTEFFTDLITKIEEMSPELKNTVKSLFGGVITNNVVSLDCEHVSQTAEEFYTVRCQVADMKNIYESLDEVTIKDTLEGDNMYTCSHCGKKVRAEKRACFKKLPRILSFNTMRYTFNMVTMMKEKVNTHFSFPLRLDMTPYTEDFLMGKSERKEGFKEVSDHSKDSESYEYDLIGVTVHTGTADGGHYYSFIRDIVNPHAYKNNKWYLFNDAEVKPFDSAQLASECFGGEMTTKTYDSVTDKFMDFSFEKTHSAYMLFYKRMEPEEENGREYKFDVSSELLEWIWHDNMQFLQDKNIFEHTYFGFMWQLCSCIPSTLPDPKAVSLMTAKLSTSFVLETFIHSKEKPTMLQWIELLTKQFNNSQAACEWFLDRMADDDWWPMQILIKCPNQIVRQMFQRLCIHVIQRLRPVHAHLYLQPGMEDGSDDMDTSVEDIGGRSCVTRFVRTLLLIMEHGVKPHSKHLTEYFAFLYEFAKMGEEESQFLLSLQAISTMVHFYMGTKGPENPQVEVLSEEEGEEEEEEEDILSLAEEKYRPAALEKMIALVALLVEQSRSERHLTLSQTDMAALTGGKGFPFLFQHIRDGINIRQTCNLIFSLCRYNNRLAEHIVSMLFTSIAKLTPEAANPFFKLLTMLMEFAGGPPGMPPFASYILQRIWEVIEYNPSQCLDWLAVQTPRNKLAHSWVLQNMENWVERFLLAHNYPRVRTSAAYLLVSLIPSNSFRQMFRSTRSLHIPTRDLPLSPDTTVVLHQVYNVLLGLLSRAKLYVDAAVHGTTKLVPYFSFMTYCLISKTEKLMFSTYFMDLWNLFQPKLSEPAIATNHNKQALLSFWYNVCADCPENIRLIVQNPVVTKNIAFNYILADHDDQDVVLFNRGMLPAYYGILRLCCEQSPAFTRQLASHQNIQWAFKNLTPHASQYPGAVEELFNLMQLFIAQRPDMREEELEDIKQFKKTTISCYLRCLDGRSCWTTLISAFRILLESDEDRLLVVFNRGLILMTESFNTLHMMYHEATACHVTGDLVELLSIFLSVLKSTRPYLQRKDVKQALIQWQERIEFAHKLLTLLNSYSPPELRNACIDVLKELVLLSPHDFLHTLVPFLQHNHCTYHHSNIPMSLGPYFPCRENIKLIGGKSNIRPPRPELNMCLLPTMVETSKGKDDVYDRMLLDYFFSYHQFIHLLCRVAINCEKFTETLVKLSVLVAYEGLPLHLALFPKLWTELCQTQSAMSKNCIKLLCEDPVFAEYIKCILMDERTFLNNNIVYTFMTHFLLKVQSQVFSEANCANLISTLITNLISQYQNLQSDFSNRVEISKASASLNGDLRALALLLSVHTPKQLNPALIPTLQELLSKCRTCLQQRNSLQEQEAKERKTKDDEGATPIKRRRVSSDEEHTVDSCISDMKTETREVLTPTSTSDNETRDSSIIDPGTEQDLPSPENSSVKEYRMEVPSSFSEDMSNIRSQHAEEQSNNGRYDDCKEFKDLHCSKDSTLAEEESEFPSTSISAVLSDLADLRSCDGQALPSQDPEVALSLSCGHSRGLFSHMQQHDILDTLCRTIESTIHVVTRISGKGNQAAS

Cc1nc(CNC(=O)CCl)c2ccccn12.Cl
inactive: USP34 -0.0794 | USP36 -0.09 | USP38 -0.0607 | USP39 0.302 | USP4 -0.0724

Source: the supplement of paper PMC11732987, “Enantioselective OTUD7B fragment discovery through chemoproteomics screening and high-throughput optimisation” (Communications Chemistry, 2025)
